# A selection: hits, their analogues and other compounds. The true share with any hit is near 4.2%.
# AHR act – human AHR activation; P35869; AHR-responsive luciferase reporter cells, luminescence; activation, % at 5 µM; actives 2.5% (n = 320,000); in the data active = activation above about 47%;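 note: 0% = vehicle wells and 100% = reference agonist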
# Target sequence (P35869 whole entry, looked up): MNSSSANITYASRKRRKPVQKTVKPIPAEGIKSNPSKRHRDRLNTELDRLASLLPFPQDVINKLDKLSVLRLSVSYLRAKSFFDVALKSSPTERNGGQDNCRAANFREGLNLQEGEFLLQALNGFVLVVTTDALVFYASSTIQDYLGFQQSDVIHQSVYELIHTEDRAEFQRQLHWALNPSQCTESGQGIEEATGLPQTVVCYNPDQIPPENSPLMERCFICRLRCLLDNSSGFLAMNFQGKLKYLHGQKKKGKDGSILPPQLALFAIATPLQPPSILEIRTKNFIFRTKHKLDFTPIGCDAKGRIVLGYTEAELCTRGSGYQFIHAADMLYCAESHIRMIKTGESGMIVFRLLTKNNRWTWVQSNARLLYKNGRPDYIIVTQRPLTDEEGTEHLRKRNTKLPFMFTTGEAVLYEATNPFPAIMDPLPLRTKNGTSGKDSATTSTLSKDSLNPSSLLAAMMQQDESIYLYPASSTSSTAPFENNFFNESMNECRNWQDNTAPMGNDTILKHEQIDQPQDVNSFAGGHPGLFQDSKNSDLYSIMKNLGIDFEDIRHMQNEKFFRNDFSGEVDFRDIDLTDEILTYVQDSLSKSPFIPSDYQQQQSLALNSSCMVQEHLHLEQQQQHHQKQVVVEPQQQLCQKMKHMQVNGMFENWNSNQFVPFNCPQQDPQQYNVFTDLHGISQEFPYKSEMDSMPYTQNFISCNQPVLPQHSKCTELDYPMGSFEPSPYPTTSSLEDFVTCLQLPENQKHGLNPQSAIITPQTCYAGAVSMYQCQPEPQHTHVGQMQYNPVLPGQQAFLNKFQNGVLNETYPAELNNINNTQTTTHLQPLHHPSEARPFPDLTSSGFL
# esBAF inh – SWI/SNF esBAF complex inhibition; AID 602393; mouse ES cells, Bmi1-luciferase knock-in reporter, 24 h; 100% = twice the neutral-well signal; reporter increase, % at 12.5 µM; actives 2% (n = 350,000); in the data active = activation above about 40%; inconclusive = no clear call, values can overlap the other calls;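 note: 0% = median of the plate's neutral control wells and 100% = double that signal; a rise in the Bmi1 reporter signal indicates esBAF inhibition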
# Wnt bcat act – activators of Wnt/beta-catenin signaling | Wnt/beta-catenin reporter cell assay, activator, plate reader | activation, % at 9.35 µM | actives 1.2% (n = 300,000); in the data active = activation above about 30%, passing the limit was not always enough; inconclusive = no clear call, values can overlap the other calls;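 note: 0% = neutral control wells and 100% = positive control wells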
# GAA850 FXN act – activators of GAA850 frataxin (FXN) promoter; activation, % at 6 µM; actives 0.56% (n = 360,000); HEK293 lucGAA850 FXN promoter luciferase reporter, 24 h; percent of 10 µM SAHA response; AID 540364;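 active = activation above the average of all compounds screened plus 3 SD, cutoff fixed separately per campaign, cut at about 7.5% in these data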;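 note: 0% = DMSO wells and 100% = 10 µM SAHA wells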
# MITF TRPM1 HTS – MITF TRPM1 promoter activation in melanoma cells | SK-MEL-5 TRPM1-promoter luciferase, 24 h; % of positive control, neutral wells = 0 | activation, % at 12.5 µM | AID 588334 | actives 0.75% (n = 300,000);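 active = mean activation of at least 80% with every replicate also reaching 80%; inconclusive = mean reaches 80% but some replicate falls short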;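 note: 0% = neutral control wells and 100% = parthenolide positive control wells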
# Numbers without * were called inactive; ? = inconclusive; . = no result given.
SMILES,AHR act,esBAF inh,Wnt bcat act,GAA850 FXN act,MITF TRPM1 HTS
COc1ccc(OC)c(Nc2ncnc3c2cnn3-c2ccccc2)c1,-2.9,27.9,.,4.1,24.1
COc1ccc(/C=C/C(=O)c2ccc(Cl)s2)cc1O,1.2,56.1*,.,1.1,.
C[C@H](CO)N1C[C@H](C)[C@H](CN(C)S(=O)(=O)c2cn(C)cn2)OCCCC[C@H](C)Oc2ccc(NC(=O)CCC(F)(F)F)cc2C1=O,.,1.6,.,.,.
COc1cc2cnc(-c3ccsc3)c(-c3ccc(F)cc3)c2cc1OC,0.9,4.6,-2.4,-1.0,-14.1
Oc1nc(Nc2ccc(F)cc2)sc1/C=C1\C=Nc2ccccc21,121.7*,.,7.0,2.9,18.0
O=C(/C=C/NNC(=O)c1ccccc1O)c1ccccc1,34.0,61.1*,-0.1,3.3,0.3
Nc1c(N)c2ccccc2oc1=O,9.5,12.4,.,3.4,-5.5
COc1cc(C#Cc2c(-c3cncn3C)n(C)c3ccc(-c4cnc(N5CCOCC5)nc4)cc23)cc(OC)c1,18.4,28.6,21.6,5.4,89.1*
CO[C@H]1CC[C@H]2CCN(C)C(=O)[C@H](C)[C@@H](OC)CN(C)C(=O)c3cccc(C#N)c3OC[C@@H]1O2,.,-2.8,.,.,.
Cc1noc(C)c1NC(=O)Nc1ccc2c(c1)C(=O)N([C@@H](C)CO)C[C@@H](C)[C@H](CN(C)C(=O)C1CCCCC1)OCCCC[C@@H](C)O2,.,4.0,.,.,.
NC(=O)c1cc2c(s1)-c1cc(Cl)ccc1SC2,12.1,5.1,9.1,0.2,-3.8
COc1ccccc1NC(=O)c1nc(S(=O)(=O)Cc2ccccc2)ncc1Cl,59.7*,-79.0,-11.1,4.8,-89.6
Cc1noc(C)c1S(=O)(=O)N(C)C[C@H]1Oc2ccc(NS(=O)(=O)c3ccc(F)cc3)cc2CC(=O)N([C@@H](C)CO)C[C@@H]1C,.,-1.3,.,.,.
COc1cccc(OCCCOc2ccc([N+](=O)[O-])cc2Cl)c1,12.0,-3.9,-4.2,1.4,-9.2
C[C@@H](NC(=O)C[C@H]1C=C[C@H](NC(=O)C2CC2)[C@@H](CO)O1)c1ccccc1,.,-1.1,.,.,.
NC(=O)c1ccccc1NC(=O)c1ccc2c(c1)OCO2,38.6,37.7,42.2*,3.0,.
O=C(O)c1ccccc1NC(=S)NC(=O)c1sc2ccccc2c1Cl,0.7,.,3.3,0.1,9.8
O=C(Nc1nc2c(F)c(F)c(F)cc2s1)c1ccco1,1.5,52.8*,24.9,-0.1,?
CCCCSC(=O)Nc1ccccc1,-0.8,50.1*,4.9,2.4,8.9
CC(C)NC(=O)NCC[C@@H]1CC[C@@H](NS(=O)(=O)c2ccc(-c3ccccc3)cc2)[C@@H](CO)O1,.,5.7,.,.,.
CSc1ccccc1OCc1cc(C(=O)N(C)C(C)c2ccccn2)no1 (stereo not given),.,-0.2,-0.9,1.8,4.5
COCC(=O)N(C)C[C@@H]1Oc2cc(C#CCC3CCCC3)ccc2S(=O)(=O)N([C@@H](C)CO)C[C@@H]1C,.,7.2,.,.,.
C/C(=N\NC(=O)c1ccc(Cn2cc(Br)cn2)o1)c1ccc(NC(=O)c2ccoc2C)cc1,.,46.8*,10.6,3.4,54.3
Cc1cc(C)cc(NC2=NC3(CCCCC3)N=C(N)N2)c1,55.7*,-1.4,2.3,0.2,-34.1
O=c1[nH]c(Cc2ccc(F)cc2)nc2scc(-c3ccc(F)cc3)c12,-6.3,47.0*,2.7,4.8,6.8
SMILES,AHR act,esBAF inh,Wnt bcat act,GAA850 FXN act,MITF TRPM1 HTS
O=C(C[C@H]1CC[C@H](NC(=O)CCN2CCCCC2)[C@H](CO)O1)NCc1ccc(Cl)c(Cl)c1,.,-6.2,.,.,.
C[C@@H]1CCCCO[C@H](CN(C)Cc2ccc(C(=O)O)cc2)[C@H](C)CN([C@H](C)CO)C(=O)c2cc(NC(=O)c3ccncc3)ccc2O1,.,-0.8,.,.,.
COc1ccc(N/C(N)=N/c2nc(C)cc(C)n2)c(OC)c1,62.6*,.,-0.5,2.0,-2.2
C[C@@H]1CN([C@@H](C)CO)C(=O)c2cccc(NC(=O)C3CCCCC3)c2O[C@@H]1CN(C)C,.,-1.0,.,.,.
C=CCOc1cccc(/C=C/c2nc3ccccc3c(=O)[nH]2)c1,19.6,-2.8,11.8,7.0,81.8*
CC(=O)N[C@@H]1CC[C@H](CCNC(=O)Nc2ccc(C(F)(F)F)cc2)O[C@@H]1CO,.,1.8,.,.,.
O=S(=O)(Nc1ccc(-c2nc3cccnc3s2)cc1)c1cc(F)ccc1F,38.0,17.0,-0.6,4.0,-3.4
CCCOc1ccccc1N/C(N)=N/c1nc(C)cc(C)n1,55.7*,.,2.2,0.1,-3.3
CC1(CCc2ccccc2)NC(=S)N(c2ccc(Cl)cc2)N1 (stereo not given),54.5*,.,6.4,3.3,3.4
O=C(COc1ccccc1Cl)NCc1nc(-c2ccccc2)no1,47.6*,.,-1.2,0.7,2.6
O=C(Nc1nc2c(F)cc(F)cc2s1)C1CC(=O)N(Cc2ccco2)C1 (stereo not given),59.9*,6.9,-1.0,3.3,3.6
COc1ccccc1N1CCN(C(=O)CSc2ccccc2)CC1,9.8,48.9*,.,3.1,65.1
Cc1nn(C)c(C)c1S(=O)(=O)N(CC(=O)Nc1ccc2c(c1)OCO2)c1ccc(C(C)C)cc1,56.5*,8.7,-3.9,-0.5,-3.7
Cc1cc(C)cc(N=c2c([N+](=O)[O-])nn(-c3cccc(Cl)c3)n2O)c1,69.2*,5.7,.,1.7,-11.2
Cn1c(=O)c2cn3c(c2n(C)c1=O)C(c1ccccc1)CC(c1ccccc1)=N3 (stereo not given),38.2,77.3*,-3.2,4.2,-21.0
CNC(=O)C[C@@H]1CC[C@@H]2[C@@H](COc3ccc(NC(=O)Nc4cccc(F)c4)cc3C(=O)N2C)O1,.,3.0,.,.,.
O=C(Nc1cccc2ccccc12)c1ccc2sc([C@@H]3O[C@H](CO)[C@@H](O)[C@H]3O)nc2c1,.,41.7*,0.0,0.5,.
CC(=O)N(C)C[C@H]1Oc2cc(C#CCC(C)C)ccc2S(=O)(=O)N([C@@H](C)CO)C[C@@H]1C,.,-5.3,.,.,.
C/C=C/c1ccc2c(c1)O[C@H](CN(C)C(=O)COC)[C@H](C)CN([C@H](C)CO)S2(=O)=O,.,4.3,.,.,.
O=C(CC(F)(F)F)N1C[C@H]2[C@@H](c3ccccc31)[C@@H](CO)N2C(=O)c1ccncc1,.,-5.8,.,.,.
CN(C)CCCN(C(=O)/C=C/c1cccs1)c1nc2ccc(F)cc2s1,2.9,-3.7,?,2.5,-8.3
C[C@@H]1CCCCO[C@@H](CN(C)Cc2ccc3c(c2)OCO3)[C@@H](C)CN([C@H](C)CO)C(=O)c2cc(NS(=O)(=O)c3ccc(F)cc3)ccc2O1,.,4.5,.,.,.
Cc1ccccc1-c1cnc2c(c1)C(=O)N([C@@H](C)CO)C[C@@H](C)[C@H](CN(C)C(=O)CC1CC1)O2,.,-0.8,.,.,.
CC(C)Cc1nc(SCc2cccnc2)c2c(=O)n(C)c(=O)n(C)c2n1,17.9,.,-1.4,3.7,-7.5
Cc1ccc(NCC(=O)N/N=C/c2cc3ccccc3nc2Cl)cc1,60.2*,61.1*,.,1.2,.
CCOC(=O)c1ccc(NC(=O)CSc2nnc(CNc3ccc(OC)cc3)n2C)cc1,59.0*,.,0.2,-1.7,13.0
CCCNC(=O)C[C@H]1C[C@@H]2c3cc(NS(=O)(=O)c4cccc(OC)c4)ccc3O[C@@H]2[C@H](CO)O1,.,1.4,.,.,.
O=C(NC1CCCCC1)N[C@@H]1C=C[C@H](CC(=O)N2CCOCC2)O[C@@H]1CO,.,-1.2,.,.,.
O=C(Nc1ccc(N=Nc2ccccc2)cc1)c1ccccc1Cl,-7.4,.,.,4.8,120.7*

# Assay outcomes as filed in PubChem BioAssay.
